# Reference: paper PMC5540273 (PLoS ONE, 2017)
# Assays:
# Settings in all cases: concentration: 1 μM, replicates: in singlicate; n = 1
# JNK3 = system: T1, JNK3
# T1 construct: gene MAPK10
# KIT-autoinhibited = system: KIT-autoinhibited
# KIT = system: KIT
# LATS1 = system: LATS1
# LATS2 = system: LATS2
# LCK = system: LCK
# LIMK1 = system: LIMK1
# LIMK2 = system: LIMK2
# LKB1 = system: T2, LKB1
# T2 construct: gene STK11
# LOK = system: T3, LOK
# T3 construct: gene STK10
# 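Note: KINOMEscan kinase panel screen.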
SMILES,%Inh (JNK3) [%],%Inh (KIT-autoinhibited) [%],%Inh (KIT) [%],%Inh (LATS1) [%],%Inh (LATS2) [%],%Inh (LCK) [%],%Inh (LIMK1) [%],%Inh (LIMK2) [%],%Inh (LKB1) [%],%Inh (LOK) [%]
CN1c2ccc(-c3ccc(C(N)=O)cc3)cc2-c2[nH]ncc2S1(=O)=O,0,20,0,9,0,5,0,0,10,5
COc1cccc(C2=C(Nc3cc(Cl)c(O)c(Cl)c3)C(=O)NC2=O)c1 [SB-390767],15,0,0,1,0,0,31,0,0,0
COc1ccc(CSc2nnc(-c3ccc4c(c3)CCO4)o2)cc1,0,0,0,0,0,0,0,0,6,0
Cc1cccc2c(-c3ccncn3)c(-c3ccc(F)cc3)nn12 [GW515532],74,0,6,0,11,17,0,0,0,0
COc1ccc(Nc2nccc(N3CCC(NC(=O)C(C)c4ccc(Cl)cc4)CC3)n2)cc1 (centres unmarked) [GSK1379812],10,0,15,32,100,38,2,18,11,0
CC(C)c1cc(-c2ccc3c(N)n[nH]c3c2)nc(N)n1 [GSK2250882],8,0,9,0,0,9,0,0,14,0
Fc1ccc(-c2nn3cccc(F)c3c2-c2ccncc2)cc1 [GW475620],97.4,0,3,12,0,18,0,0,0,8
CS(=O)(=O)CCNCc1nc(-c2ccc3ncnc(Nc4ccc5c(cnn5Cc5ccccc5)c4)c3c2)cs1.Cl.Cl [GW569716],4,0,6,0,0,9,0,0,0,0
COC(=O)C(Cc1ccccc1)NC(=O)NC1CCN(c2ccnc(Nc3ccc(F)cc3)n2)C1 (centres unmarked) [GSK1379714],0,9,11,0,15,21,0,9,21,3
COc1ccc(Nc2nccc(-c3ccc(NC(=O)c4cc5cc(F)ccc5[nH]4)cc3)n2)cc1 [GSK1229496],3,0,11,0,1,0,38,7,15,0
Cl.Cl.Cl.N#Cc1ccc(CCNc2nccc(-c3cccc(CN4CCNCC4)c3)n2)cc1 [GSK2137462],22,0,29,15,36,12,18,38,1,0
Cc1ccc(NC(=O)Nc2ccc(Cl)cc2)cc1-c1ccc(C(=O)Nc2ccncc2)cc1 [GSK1398472],1,4,99.9,2,0,60,28,67,0,35
CSc1ccc(-c2nc3n(c2-c2ccncc2)CCC3)cc1 [SKF-105561],59,0,0,31,13,0,0,0,0,8
CNC(=O)c1ccc(C)c(-n2c(C)cc(OCc3ccc(F)cc3F)c(Br)c2=O)c1,100,0,0,0,0,1,0,0,0,0
CC(=O)c1cccc(NC(=O)NC2CCN(c3ccnc(Nc4ccc(F)cc4)n3)C2)c1 (centres unmarked) [GSK1379710],22,4,49,0,2,12,11,22,23,0
Fc1ccc(-c2nc3n(c2-c2ccncc2)CCS3)cc1 [GI98581],98.7,0,15,2,0,26,0,0,11,0
Cc1ccc(-c2nc(Nc3ccncc3)c3ccccc3n2)s1 [GSK189015],14,0,22,0,0,7,31,7,0,1
